Laboratory results: PubChem BioAssay (NCI)
The panel holds about 79,000 compounds, 15% with a hit somewhere; the sample as a whole holds those more often. Activity calls are given as the source filed them. Cut-off read from the data, not from the text of the source: active = growth inhibition above about 70%; inactive = the rest.

Assays:
[1] = NCI Yeast Anticancer Drug Screen. Data for the rad50 strain (AID 155);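 note: 0% = growth of vehicle-only cultures of the same strain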; conditions: S. cerevisiae rad50 strain growth inhibition; at 50.0 µM; active compounds read high
Procedure, shortened: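 A DNA repair-deficient yeast mutant serves as the test organism; compound-induced growth inhibition is calculated against vehicle-treated cells.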

[2] = NCI Yeast Anticancer Drug Screen. Data for the mec2-1 strain (AID 157); conditions: S. cerevisiae mec2-1 strain, at 50.0 µM, active compounds read high
Procedure, shortened: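 Each compound was tested on mec2-1 yeast, a strain altered in DNA damage repair or cell cycle control. Growth inhibition is reported relative to vehicle.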

[3] = NCI Yeast Anticancer Drug Screen. Data for the cln2 rad14 strain (AID 165);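 note: 0% = growth equal to vehicle treated cultures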; conditions: S. cerevisiae cln2 rad14 strain, at 50.0 µM, active compounds read high
Procedure, shortened: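 Test compounds were added to cln2 rad14 yeast cultures; inhibition of growth was then determined by comparison with vehicle treatment.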

[4] = NCI Yeast Anticancer Drug Screen. Data for the bub3 strain (AID 167); conditions: S. cerevisiae bub3 mutant strain, at 50.0 µM, active compounds read high
Procedure, shortened: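 Inhibition values come from growth of compound-treated mutant yeast normalised to vehicle-treated controls.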

[5] = NCI Yeast Anticancer Drug Screen. Data for the mlh1 rad18 strain (AID 175); conditions: S. cerevisiae mlh1 rad18 strain growth inhibition; at 50.0 µM; active compounds read high
Procedure, shortened: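 Inhibition values reflect reduced growth of mutant yeast versus vehicle-treated controls following compound exposure; the mutations affect DNA damage repair.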

[6] = NCI Yeast Anticancer Drug Screen. Data for the sgs1 mgt1 strain (AID 161);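 note: 0% = growth of cultures given vehicle only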; conditions: S. cerevisiae sgs1 mgt1 strain, at 50.0 µM, active compounds read high
Procedure, shortened: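 Genetically altered yeast, compound exposure, growth inhibition relative to vehicle.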

Measured: growth inhibition

CN(/N=C/C=N/N(C)C1=NCCCCN1)C1=NCCCCN1
inactive: [1] -13.6% | [2] -11.3% | [3] 0.7% | [4] 7.55% | [5] -11.8%

[B-]([C+]1CCCCC1)N1C=CC=CC1
inactive: [1] 1.2% | [2] 1.4% | [3] -4.75% | [4] 4.95% | [5] -2.1%

O=C(N1CCOCC1)C12OC3CC(CC(C3)O1)O2
inactive: [1] 8.5% | [2] 1.95% | [3] 11.2% | [4] 17.6% | [5] 4.65%

CCCCNC(=O)NCCCC
inactive: [1] 5.85% | [2] 3.6% | [3] -4.5% | [4] -2.65% | [5] -0.15%

Cc1ccc2c(c1)SN(CN1C(=O)c3ccccc3C1=O)N2
inactive: [1] -37.1% | [2] -43.6% | [3] -19% | [4] -38.7% | [5] -28.9%

CN1CCN(C(=S)N(C(=O)c2ccc(Cl)cc2)c2ccccc2)CC1
inactive: [1] -49.2% | [2] -36.5% | [3] -6.8% | [4] 4.65% | [5] -7.25%

CCN(CC)c1ccc(NC(=O)CCl)cc1
inactive: [1] -3.95% | [2] -12.5% | [3] 1.45% | [4] -15.8% | [5] 8.2%

O=C([O-])c1ccc(C(=O)[O-])cc1.O=C([O-])c1ccc(C(=O)[O-])cc1.[Mo+2].[Mo+2]
inactive: [1] -38.6% | [2] 18.1% | [3] 9.1% | [4] -11.8% | [5] 16.6%

O=S(Cc1ccccc1)c1ccccc1Cn1cccc1 (stereo not given)
inactive: [1] -32.8% | [2] -39.6% | [3] -18.6% | [4] 14.2% | [5] -9.5%

Cc1ccc2ccccc2c1Cc1c(C=O)[nH]c(=S)[nH]c1=O
active: [1] 94.7% | [2] 90.8% | [3] 82.5% | [4] 90.5% | [5] 98.8%

CC(N)CCCO (stereo not given)
inactive: [1] -5.15% | [2] -5.5% | [3] 10.3% | [4] -2.05% | [5] -2.05%

CCN1CCC(CC(c2ccccc2)c2ccccc2)C1 (stereo not given)
inactive: [1] 19.4% | [2] -6.75% | [3] -4.95% | [4] 10.1% | [5] 7%

COC(=O)/C=C\C1(CC(C)C)N=C(c2ccccc2)OC1=O (stereo not given)
inactive: [1] 14.9% | [2] 25.1% | [3] 11.2% | [4] 36.1% | [5] 26.8%

C=CCn1c(SC)nc2c(c1=O)CCCC2
inactive: [1] -34.5% | [2] -13.4% | [6] -5.4% | [4] 7.55% | [5] -10.2%

O=C(O)COc1ccc(C2CCCCC2)cc1
inactive: [1] 5.1% | [2] 3.3% | [3] 21.8% | [4] -4.9% | [5] -1.95%

O=C1C2=Cc3ccccc3OC2(O)Oc2cc(O)ccc21 (stereo not given)
inactive: [1] 10.5% | [2] 11.2% | [3] -4.1% | [4] -2.15% | [5] -36.6%

COC(=O)C1(C2CCc3cc(OC)ccc3C2=O)NC(=S)NC(=O)C1C#N (stereo not given)
inactive: [1] -2.8% | [2] -4.45% | [3] -4.05% | [4] -21.1% | [5] -6.65%

O=C(O)c1ccc(Nc2nc3ccccc3nc2C(=O)O)cc1
inactive: [1] -19.2% | [2] -26.8% | [3] 7.05% | [4] -13.2% | [5] -0.9%

CC1CC(=O)Nc2ccccc2N1C(=O)C1CC1 (stereo not given)
inactive: [1] -8.15% | [2] -33.4% | [3] 2.7% | [4] -11.6% | [5] -1.85%

CC(C)NC1(N(C)C)N=C(N(C)C)N=C(N(C)C)O1 (stereo not given)
inactive: [1] -3.65% | [2] -2.7% | [3] 27% | [4] 9.5% | [5] -1.25%

COc1ccc(-c2cc(-c3ccccc3)n(-c3ccccc3)n2)cc1
inactive: [1] -0.9% | [2] 15.1% | [3] -2.85% | [4] 0.8% | [5] -15.4%

CCOC(=O)C(C)N1CCCCCCC1 (stereo not given)
inactive: [1] -19.9% | [2] -13.5% | [3] -26.2% | [4] -6.15% | [5] -0.8%

O=C(Nc1ccc(C(F)(F)F)cc1)NC(F)(F)F
inactive: [1] -61.1% | [2] -6.7% | [3] -16.6% | [4] -3.65% | [5] -46.3%

N/N=C(\c1ccccc1)C(Nc1ccccc1)c1ccccc1 (stereo not given)
inactive: [1] 11.2% | [2] -3.95% | [3] -29% | [4] -5.15% | [5] 7.9%

COCCCNC(=S)N/N=C/c1ccccc1O
inactive: [1] -2.4% | [2] -31.1% | [3] 12.2% | [4] 11.2% | [5] 4%

CCC(=N\NC(N)=S)/C(C)=N/O
inactive: [1] -2.35% | [2] 6.3% | [3] 15.2% | [4] 14.3% | [5] 16.3%

CCC(=C(C#N)C#N)c1cc(OC)c(OC)c(OC)c1
inactive: [1] -43% | [2] -31.8% | [3] -16.2% | [4] -26.5% | [5] -13.8%

S=c1s/c(=C\c2ccccc2)c2nc3ccccc3n12
inactive: [1] 7.15% | [2] 9.2% | [3] -46.7% | [4] 13.9% | [5] 4.75%

Cc1cccc(C)c1C
inactive: [1] 4.8% | [2] -5% | [3] -3.05% | [4] -0.65% | [5] -15.1%

Brc1ccccc1N=Nc1ccccc1Br
inactive: [1] -13.6% | [2] 3.95% | [3] -18.6% | [4] -8.5% | [5] -20.5%

Cc1nc2sc(CCl)nn2c(=O)c1Cl
inactive: [1] 16.1% | [2] 34% | [3] 17.9% | [4] 21.2% | [5] 10.8%

CCCCCCCCc1ccccc1
inactive: [1] 34.6% | [2] 30.9% | [3] 13.5% | [4] 9.75% | [5] 21.8%

COc1ccc(C2S/C(=C\c3cccc([N+](=O)[O-])c3)C(=O)N2NC(=O)Cc2ccccc2)cc1 (stereo not given)
inactive: [1] 0.65% | [6] 3.85% | [3] -58.6% | [4] 36% | [5] 12.4%

CN=C(N)SCCCSC(N)=NC
inactive: [1] 17.6% | [2] 14% | [3] 30.7% | [4] 15.6% | [5] 8.5%

CCC(C1=CCCCC1)c1nc2c([nH]1)c(=O)n(C)c(=O)n2C (stereo not given)
inactive: [1] 7.95% | [6] 23.6% | [3] 8.65% | [4] 17.6% | [5] 45.5%

CC1(C)CC(=NNC(N)=S)CC(C)(C)N1
inactive: [1] 1.3% | [6] 14.3% | [3] -51.9% | [4] -16.2% | [5] -0.95%

COc1cc(C(C)(C)C)c2oc3c(c2c1)C(=O)C(C(C)(C)C)=CC3(OC)OC
inactive: [1] 13.4% | [6] -17% | [3] 6.4% | [4] 2.25% | [5] -1.65%

CC1COC(C)(C)O1 (stereo not given)
inactive: [1] 19.3% | [6] 16.4% | [3] 0.65% | [4] 8% | [5] 11.2%

Cc1cc2c(s1)C(=O)c1sccc1C2=O
active: [1] 89.7% | [6] 89.8% | [3] 91.5% | [4] 87.2% | [5] 89%

c1ccc2c(c1)CCN2CCN1CCc2ccccc21
inactive: [1] 9.4% | [6] 20.1% | [3] -7.6% | [4] 40.2% | [5] 11.6%

CC(=O)NC(C=O)C(O)C(O)C(O)C(=O)O (stereo not given)
inactive: [1] 21.7% | [6] 2.3% | [3] 23.1% | [4] 8% | [5] 10.5%

Cn1c(=N)n(CC(=O)NC23CC4CC(CC(C4)C2)C3)c2ccccc21
inactive: [1] 11.8% | [6] -26.9% | [3] 2.75% | [4] 2.2% | [5] -11.6%

O=C(O)C1C2OC3C(OC(=O)C31)C2Cl (stereo not given)
inactive: [1] -4.5% | [6] 9.85% | [3] -14.3% | [4] -6.5% | [5] -12.3%

CCCCCCc1cc2c(C)c(C)c(=O)oc2cc1OCCCOc1cc2oc(=O)c(C)c(C)c2cc1CCCCCC
inactive: [1] -17.9% | [6] -12.5% | [3] 35.5% | [4] -11.8% | [5] -46.3%

C1=C(CN2CCCCC2)Oc2ccccc2O1
inactive: [1] 25.3% | [6] 42.5% | [3] 46% | [4] 21.3% | [5] 34.9%

CCSc1cc2c(cc1O)CC[C@@H]1[C@@H]2CC[C@]2(C)[C@@H](O)CC[C@@H]12
inactive: [1] -6.6% | [6] -6.95% | [3] -7.5% | [4] 22.4% | [5] -27.6%

Oc1ccccc1CNCc1nc2ccccc2[nH]1
inactive: [1] -8.1% | [6] -11.6% | [3] -8.7% | [4] -4.4% | [5] 18.6%
